hcDAF12 agonist – activates DAF-12 receptor from parasite H. contortus. HEK293 hcDAF-12 lit1-tk-luc reporter, luminescence; 0% DMSO, 100% Δ7-dafachronic acid. activation, % at 6.8 µM. hit rate 1.4% among 370,000;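 active = activation above the mean of all tested compounds plus 3 SD, cut at about 5.5% in these data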;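 also: 100% = response to 3 µM Δ7-dafachronic acid high control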
hgDAF12 agonist – activates the H. glycines DAF-12 receptor ligand-binding domain; HEK293 GAL4-hgDAF12 UAS-luciferase reporter, agonist luminescence; normalized to butyrate control; activation, % at 6.8 µM; hit rate 1.8% among 370,000;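 active = activation above a cutoff set at the mean of all screened compounds plus 3 SD, cut at about 10% in these data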;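 also: 0% = DMSO wells and 100% = sodium butyrate wells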
ssDAF-12 act – activates DAF-12 receptor from parasite S. stercoralis | HEK293 ssDAF-12/GRIP1 lit1-tk-luc reporter, luminescence; % of 3 µM dafachronic acid response | activation, % at 6.8 µM | hit rate 1% among 370,000 | AID 652126;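 active = activation above the mean over all tested compounds plus 3 SD, cut at about 0.9% in these data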;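 also: 0% = DMSO-only wells and 100% = 3 µM delta7-dafachronic acid wells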
DAX1 inh-1 – inhibits human nuclear receptor DAX1; HEK293 Gal4-DAX1 luciferase reporter, luminescence; AID 504766; hit rate 0.99% among 340,000; inhibition, % at 6.75 µM; P51843;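 active = inhibition above the mean over all tested compounds plus 3 SD, cut at about 4.2% in these data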;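 also: 0% = DAX1-transfected cells with DMSO and 100% = empty-vector control cells with DMSO; inhibition shows as a rise in luminescence from relieved DAX1 repression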
Target sequence (P51843 207-470 limits assumed): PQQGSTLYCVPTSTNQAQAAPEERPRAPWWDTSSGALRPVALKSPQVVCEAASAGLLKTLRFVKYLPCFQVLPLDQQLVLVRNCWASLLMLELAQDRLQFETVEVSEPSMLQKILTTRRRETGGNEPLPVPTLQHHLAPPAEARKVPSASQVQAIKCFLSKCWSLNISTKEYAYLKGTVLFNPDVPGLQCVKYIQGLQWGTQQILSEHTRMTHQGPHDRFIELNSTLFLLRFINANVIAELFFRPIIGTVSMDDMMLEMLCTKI
DAX1 inh-2 – inhibitors of DAX1 repression of SF-1 activated StAR promoter | HEK293T StAR-luciferase reporter, SF-1/DAX-1 repression relief | AID 652010 | hit rate 1.1% among 370,000 | inhibition, % at 6.8 µM;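 active = inhibition above the mean over all tested compounds plus 3 SD, cut at about 3.6% in these data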;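 also: 0% = DAX-1 cells with DMSO and 100% = cells lacking DAX-1 with DMSO; higher inhibition means more luminescence from relief of DAX-1 repression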
DAX1 conf – NR0B1 (human) inhibition, confirmation. shares compounds with DAX1 inh-2. HEK293T StAR-promoter luciferase reporter, SF-1/DAX-1 repression. inhibition, % at 6.8 µM. hit rate 87% among 2,400. AID 652134;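 active = inhibition above the average of every tested compound plus 3 SD, cut at about 3.8% in these data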;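 also: 0% = DAX-1 cells with DMSO and 100% = no DAX-1 control cells with DMSO; active compounds raise luminescence by relieving repression of the StAR reporter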
SF1 mutant ctr – nonselective inhibitor or artifact in SF-1 mutant DAX1 counter-screen | inhibition, % at 6.8 µM | HEK293 StAR-luciferase, SF-1 AF2 mutant, luminescence | shares compounds with DAX1 inh-2 | hit rate 78% among 2,400;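 active = inhibition above the mean of all tested compounds plus 3 SD, cut at about 3% in these data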;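 also: 0% = DAX-1 transfected cells with DMSO and 100% = cells without DAX-1 with DMSO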
LXR ag – LXR-beta agonism as hcDAF-12 counter-screen | shares compounds with hcDAF12 agonist | HEK293 Gal4-LXR tk-luc reporter, luminescence, 24 h; normalized: DMSO 0%, positive control 100% | activation, % at 6.8 µM | 3,400 tested, under 10 active;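 active = mean percent activation of the reporter above a cutoff set as the average over tested compounds plus their standard deviation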
Target sequence (P55055 whole entry, looked up, the tested form may be a part): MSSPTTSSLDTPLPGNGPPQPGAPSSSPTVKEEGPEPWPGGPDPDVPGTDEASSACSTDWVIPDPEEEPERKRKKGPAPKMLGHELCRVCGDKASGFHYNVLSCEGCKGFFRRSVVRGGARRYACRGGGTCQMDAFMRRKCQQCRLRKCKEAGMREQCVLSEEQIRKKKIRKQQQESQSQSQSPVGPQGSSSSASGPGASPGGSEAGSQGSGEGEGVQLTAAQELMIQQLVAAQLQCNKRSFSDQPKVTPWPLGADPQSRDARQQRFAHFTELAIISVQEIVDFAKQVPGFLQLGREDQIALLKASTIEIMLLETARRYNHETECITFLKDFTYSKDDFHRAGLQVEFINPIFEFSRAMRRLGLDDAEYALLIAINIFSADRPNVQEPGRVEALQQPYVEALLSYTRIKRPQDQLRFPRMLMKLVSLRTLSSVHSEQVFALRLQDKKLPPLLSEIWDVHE
hcDAF12 conf – confirmation of H. contortus DAF-12 agonists | activation, % at 6.8 µM | HEK293 hcDAF-12 lit1-tk-luc reporter, luminescence; % of Δ7-dafachronic acid response | shares compounds with hcDAF12 agonist | AID 743032 | hit rate 61% among 3,400;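 active = mean activation across triplicate tests above the threshold derived from the earlier primary screen, cut at about 5.5% in these data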;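 also: 0% = DMSO only wells and 100% = 3 µM Δ7-dafachronic acid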
hgDAF12 ag – hgDAF-12 agonism, confirmation assay. shares compounds with hgDAF12 agonist. HEK293 GAL4-hgDAF12 luciferase reporter, agonist mode; percent of butyrate response. activation, % at 6.8 µM. hit rate 80% among 3,300. AID 743050;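 active = mean activation over triplicate wells above the hit cutoff derived from the earlier primary screen, cut at about 11% in these data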;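 also: 0% = DMSO low control and 100% = 2 mM sodium butyrate high control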
LXRb DAF12 ctr – counter-screen for DAF-12 agonists: agonists of human LXR-beta; HEK293 Gal4-LXR luciferase reporter, 24 h; 3,300 tested, under 10 active; activation, % at 6.8 µM; shares compounds with hgDAF12 agonist;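 active = mean activation of the triplicate above a set limit carried over from the primary screen, none filed active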
* hit, by the source's call; nt = not tested or not shown. This is a sample that favours compounds with a hit; in the whole collection about 4.1% have one here.

SMILES	hcDAF12 agonist	hgDAF12 agonist	ssDAF-12 act	DAX1 inh-1	DAX1 inh-2	DAX1 conf	SF1 mutant ctr	LXR ag	hcDAF12 conf	hgDAF12 ag	LXRb DAF12 ctr
COc1ccc(-n2c(Cc3cc(=O)[nH]c(=O)[nH]3)nnc2SCC(=O)N2CCC(C)CC2)cc1	0	-1	-1	2	0	nt	nt	nt	nt	nt	nt
CCOC(=O)[C@@]12CCCC3=C1N(CCC3)C(=O)[C@H]2CC(=O)N1CCCCC1	2	0	-1	nt	0	nt	nt	nt	nt	nt	nt
O=C(Nc1nc2ccccc2[nH]1)c1ccccc1F	-2	-11	-3	-5	-2	nt	nt	nt	nt	nt	nt
CC(C)Oc1cc(O)c2c(=O)c(-c3ccc(O)cc3)coc2c1	7.6*	26*	0	1	5.3*	11*	5.7*	1	5	20*	1
COc1ccc(-c2cc(=O)c3ccc(O)cc3o2)cc1	3	16*	-1	3	7.8*	10*	5.7*	nt	nt	14*	1
O=C(/C=C/c1ccccc1)Nc1ccc2c(c1)OCCO2	4	18*	1	-1	7.4*	14*	6.5*	nt	nt	23*	1
CCOC(=O)c1sc(Nc2nc(C)cc(C)n2)nc1C	-1	1	-2	1	0	nt	nt	nt	nt	nt	nt
Cc1cccc(/C=N\NC(=O)c2csnn2)c1	5	9	0	1	2	nt	nt	nt	nt	nt	nt
CC1CCc2c(sc3ncn(CCO)c(=O)c23)C1 (stereo unspecified)	2	7	-1	0	2	nt	nt	nt	nt	nt	nt
CN(Cc1cn(Cc2ccccc2)nn1)S(=O)(=O)c1ccc(F)cc1Br	4	3	-1	nt	0	nt	nt	nt	nt	nt	nt
COc1ccc(S[C@]2(C(=O)N3CCN(c4ncccn4)CC3)CC(=O)N[C@@H]2c2ccc(OC)cc2)cc1	-1	3	0	nt	-1	nt	nt	nt	nt	nt	nt
COc1ccc(OCc2cc(C(=O)N3CCOCC3)no2)c(Cl)c1	3	13*	0	0	7.4*	9.8*	7.5*	nt	nt	15*	1
CCOC(=O)[C@@]12CCCC3=C1N(CCC3)C(=O)[C@H]2CC(=O)N1CCCC1	-3	-2	-2	nt	-1	nt	nt	nt	nt	nt	nt
O=C1CCC[C@H]2CC3(CC[C@]24CCCN14)OCCO3	0	-2	-2	nt	nt	nt	nt	nt	nt	nt	nt
COc1ccc(-c2cc(=O)c3cc(OC)ccc3o2)cc1	8.1*	20*	0	3	9.0*	9.7*	1	2	7.2*	20*	1
O=C(OC12CCCN(C1)/C(=C/c1cccc(Cl)c1)C2)c1ccco1 (stereo unspecified)	-1	-1	-1	nt	2	nt	nt	nt	nt	nt	nt
COc1ccccc1C(=O)Nc1nnc(-c2ccco2)s1	15*	19*	2.0*	4.5*	8.4*	12*	9.0*	1	14*	21*	1
C/C(=N/NC(=O)c1ccoc1C)c1cccc(NC(=O)C2CC2)c1	7.3*	16*	1.0*	1	6.1*	1	0	0	0	0	0
COc1ccc2oc(-c3ccccc3)cc(=O)c2c1	7.6*	13*	1.1*	nt	5.8*	13*	5.4*	2	8.5*	16*	1
O=C(c1cccc(Oc2ccccc2)c1)N1CCC(Oc2cccnc2)CC1	-2	-4	-2	nt	-1	nt	nt	nt	nt	nt	nt
CCOc1ccc(/C=N/NC(=O)Nc2ccccc2)cc1	5	19*	-1	1	6.6*	9.2*	5.2*	nt	nt	20*	1
O=C(/C(=C(/[O-])c1ccccc1)[n+]1ccccc1)c1ccc([N+](=O)[O-])cc1	1	3	-2	1	1	nt	nt	nt	nt	nt	nt
Cc1ccccc1NC(=O)OC1CCC12CCC(c1ccccc1)CC2 (stereo unspecified)	-2	2	-1	nt	-1	nt	nt	nt	nt	nt	nt
CN1C(=O)c2cc(NC(=O)C3CC3)ccc2OC[C@H]2O[C@@H](CC(=O)NC3CCC3)CC[C@@H]21	-2	2	-2	nt	0	nt	nt	nt	nt	nt	nt
Cc1cc(C)c(C#N)c(SCc2nnc(-c3ccccc3[N+](=O)[O-])o2)n1	4	16*	1	0	5.1*	18*	4.6*	nt	nt	11*	1
SMILES	hcDAF12 agonist	hgDAF12 agonist	ssDAF-12 act	DAX1 inh-1	DAX1 inh-2	DAX1 conf	SF1 mutant ctr	LXR ag	hcDAF12 conf	hgDAF12 ag	LXRb DAF12 ctr
CCCCc1nnc2c(N(C)S(=O)(=O)c3ccccc3)nc3ccccc3n12	-1	-3	-1	0	-1	nt	nt	nt	nt	nt	nt
COc1ccc(C(=O)NC(=O)NC2(C(Cl)(Cl)Cl)OCCO2)cc1	9.7*	25*	1.0*	3	12*	16*	6.0*	1	9.1*	20*	1
Cc1cc(/C=C\c2ccccc2)nc2ccccc12	10*	15*	1	5.6*	6.0*	6.4*	4.1*	1	8.6*	17*	0
Fc1ccccc1CSc1ncnc2c1ncn2C1CCCCO1 (stereo unspecified)	5	14*	0	1	6.1*	8.6*	5.0*	nt	nt	13*	1
CC1CCN(c2ccc(NC(=O)c3ccc(Br)o3)cc2)CC1	4	20*	0	1	14*	11*	9.6*	nt	nt	18*	1
O=C(Nc1ccc2c(c1)CCC2)Nc1ccccc1Cl	3	14*	0	1	8.8*	9.8*	7.8*	nt	nt	22*	1
CCOC(=O)C1CSCCS(=O)(=O)N1Cc1cccc(F)c1 (stereo unspecified)	-1	-2	-1	nt	1	nt	nt	nt	nt	nt	nt
O=C(/C=C/c1cccc(F)c1)N1CCc2ccccc21	14*	24*	2.2*	3	5.6*	15*	8.4*	2	13*	22*	1
Cc1ccc(NC(=O)c2cc3ccccc3o2)nc1	14*	19*	1.5*	1	16*	17*	9.9*	2	14*	19*	1
Cc1cc(Cl)ccc1NC(=O)CSc1n[nH]c(N)n1	0	3	-1	0	0	nt	nt	nt	nt	nt	nt
c1ccc(CCc2nc(-c3ccccn3)no2)cc1	2	9	-1	2	4	nt	nt	nt	nt	nt	nt
